Measured values reported in PubChem BioAssay.

Assays:
[1] = target: Tumor necrosis factor receptor superfamily member 10B (Homo sapiens) (UniProt O14763); assay: viability loss of caspase-8 NB7 cells with TRAIL – with/without TRAIL, luminescence panel, confirmation (AID 651596); settings: NB7 neuroblastoma + caspase-8, TRAIL sensitization, NB7 Caspase-8, with TRAIL, mean of runs, at 10 µM, stronger effect = higher value
[2] = as above; settings: NB7 neuroblastoma + caspase-8, without TRAIL, NB7 Caspase-8, without TRAIL, mean of runs, at 10 µM

Tumor necrosis factor receptor superfamily member 10B (Homo sapiens), sequence (O14763 whole entry, looked up): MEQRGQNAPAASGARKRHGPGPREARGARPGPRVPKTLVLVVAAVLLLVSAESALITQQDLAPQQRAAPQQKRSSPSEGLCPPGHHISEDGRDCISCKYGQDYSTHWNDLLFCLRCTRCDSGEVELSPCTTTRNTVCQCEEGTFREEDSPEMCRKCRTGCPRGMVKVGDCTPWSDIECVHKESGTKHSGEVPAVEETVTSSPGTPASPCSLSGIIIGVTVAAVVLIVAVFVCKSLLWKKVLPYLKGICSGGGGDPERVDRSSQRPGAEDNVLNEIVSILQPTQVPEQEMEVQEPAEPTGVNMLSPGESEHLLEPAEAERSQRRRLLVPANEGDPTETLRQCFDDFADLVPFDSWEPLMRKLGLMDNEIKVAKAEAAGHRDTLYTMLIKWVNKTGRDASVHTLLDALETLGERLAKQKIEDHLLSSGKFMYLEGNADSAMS

Structure (SMILES)	activity [1] [%]	activity [2] [%]
Cc1ccsc1/C=C/c1ccc2ccccc2n1	42.2	30.9
CC(/C=N/NC(=O)c1n[nH]c2c1CCC2)=C\c1ccccc1	48.1	68.9
CCC(=O)N1CCCc2cc(S(=O)(=O)N3CCN(c4ccccc4F)CC3)ccc21	17.2	1.9
C#CC(=O)N(c1cccc(OC)c1)C(C(=O)NC1CCCC1)c1cccs1 (stereo not drawn)	99.4	99.5
CCOC(=O)c1cnc2c(Cl)c(Cl)ccc2c1N1CCN(C)CC1	39.3	43
CSc1ccc(C2NC(=O)c3ccccc3N2)cc1 (stereo not drawn)	31.3	45.8
Cc1ccc2cc(NC(=O)c3cccc(F)c3)ccc2n1	21.3	10.6
COc1ccccc1Nc1nc(N)nc(CCl)n1	98.8	96.4
Fc1ccc(-c2nc(-c3cnccn3)no2)c(Cl)c1	59.1	58.1
CCOc1cc(NC(=O)CCl)c(OCC)cc1NC(=O)CCl	96.6	98.5
Cc1ccc(C)c(NC(=S)NC(NC(=O)Cc2cccc3ccccc23)C(Cl)(Cl)Cl)c1 (stereo not drawn)	82.6	87.8
CCCCC1CCC(C(=O)N(CCCC)c2c(N)n(CCCC)c(=O)[nH]c2=O)CC1 (stereo not drawn)	81.5	77.5
COc1ccc(-c2ccc3ccccc3n2)cc1	32.4	16
CC1=C(C(=O)N(C)C)CC(CC(=O)NCCN2CCOCC2)C(=O)N1CCCN1CCCC1=O (stereo not drawn)	-0.625	-4.97
CCOC(=O)c1c(NC(=O)COc2ccccc2OCC)sc2c1CC(C)(C)NC2(C)C	95.8	99.3
O=C1c2ccccc2NC(c2ccc3c(c2)OCCO3)N1c1ccc2c(c1)OCCO2 (stereo not drawn)	44.2	51.8
COc1ccc(C[C@H](N)C(=O)N[C@H]2[C@@H](O)[C@H](n3cnc4c(N(C)C)ncnc43)O[C@@H]2CO)cc1	98.4	99.2
Cc1csc(NC(=O)c2ccc(OCC3CCCO3)cc2)n1 (stereo not drawn)	54.9	64.9
Clc1ccc(-c2nc(-c3ccccn3)no2)cc1Cl	77.5	74.5
COc1ccc(-c2nc3ccccc3[nH]2)cc1	89	90.7
CC(C)NC(=O)c1ccc2c3n(nc2c1)-c1ccccc1CO3	95.8	95.5
Cc1cc(C(=O)Nc2sc3c(c2C#N)CCC(C)C3)no1 (stereo not drawn)	58.6	52.6
O=C(Nc1ccc(-c2nc3ccccc3o2)cc1)C1CCCO1 (stereo not drawn)	51.7	43
Cc1ccc2nc(NC(=O)c3ccco3)sc2c1	80.4	76.2

Structure (SMILES)	activity [1] [%]	activity [2] [%]
O=C(Nc1ccc(N2CCCC2)c(Cl)c1)c1ccco1	43.3	27
Cc1ccc(C(=O)NC2CCCCCCC2)c(Cl)c1	62.7	53.6
O=C(N/N=C/c1cccc(O)c1)c1ccc2c(c1)OCCO2	93.8	90.7
CCc1ccc(C(=O)Nc2cc(C)ccc2F)s1	-9.2	27.4
CC(=O)c1ccccc1OCC(O)CN1CCN(CCN2C(=O)c3cccc4cccc(c34)C2=O)CC1 (stereo not drawn)	45.6	16.4
COc1ccc(-c2cc(-c3ccccc3)c(C#N)c(S(C)(=O)=O)n2)cc1	79.3	96.9
O=c1c2c(-c3ccccc3)csc2nc2c3ccccc3c(NCCN3CCOCC3)nn12	89.5	90.1
Cc1ccc(S(=O)(=O)N2CCCCC2)cc1NC(=O)Cn1ncc(Cl)c(Cl)c1=O	98.7	99.3
COc1ccc(C=C2OC(=O)C(C(C)=O)=C2O)cc1	90.4	89
COc1ccccc1C=C1CCc2ccccc2C1=O	78.4	74.3
Cc1nc2nc(C)n(CCN3CCOCC3)c(=O)c2c(-c2cccc([N+](=O)[O-])c2)c1C(=O)CCCCCCCCCCN1CCC(c2ccccc2)(c2ccccc2)CC1	92.6	89.9
Cc1cccc(Nc2nc(N)nc(CCl)n2)c1C	99	98.3
O=C(Nc1ccc2c(c1)OCCO2)c1ccc(Br)s1	74.3	66.8
Cc1ccc(-c2ccccc2NC(=O)CCl)o1	47.4	64.3
O=C(Nc1ccc2nc3n(c(=O)c2c1)CCCCC3)c1c(F)ccc([N+](=O)[O-])c1F	72.9	52.3
N#Cc1ccc(C(=O)Nc2nc(-c3cccs3)c(C(=O)C(F)(F)F)s2)cc1	36.9	37
c1ccc(CNc2nc(NCC3CC3)nc3cc(-c4ccccc4)sc23)cc1	15.9	16.7
O=C(CCl)N(CCCNC(=O)C(F)(F)F)c1ccc([N+](=O)[O-])cc1	98.5	98.3
Clc1ccc(/C=N/Nc2nnc(-c3ncc[nH]3)c3ccccc23)cc1	57	49.9
Cc1cccc(NC(=O)c2cnc3ccccn3c2=O)c1	69	62.9
O=C(c1ccccc1)n1c(=S)nc2ccccn21	86.2	85.5
CC1CCc2nc(NC(=O)c3ccco3)sc2C1 (stereo not drawn)	90.5	89
Cc1ccc(C(=O)n2c(N)nc3ccccc32)cc1	98.3	98.4
C#Cc1ccc(NC(=O)C2(C)CCN2C(=O)CC(c2ccccc2)c2ccccc2)cc1 (stereo not drawn)	94.4	89

Structure (SMILES)	activity [1] [%]	activity [2] [%]
CCc1nc(N)nc(N)c1-c1ccc(NCCN)c([N+](=O)[O-])c1	80.7	81.5
CC(=O)c1c(C)[nH]c(C(=O)Nc2ccccn2)c1C	31.1	31.1
Cc1cc(C)n(-c2nc(Nc3ccccc3C(F)(F)F)nc(-n3nc(C)cc3C)n2)n1	51.8	71.9
O=C1Nc2ccccc2N(C(=O)c2c(F)cccc2F)C1c1nc2ccccc2[nH]1 (stereo not drawn)	47.6	60.3
O=S(=O)(Nc1nc2ccccc2nc1N1CCc2ccccc2C1)c1ccc(Br)cc1	55.5	66.2
CN(C(=O)c1ccc(NC(=O)Cc2cccc(NC(=O)C3CCCN(S(=O)(=O)c4cccc([N+](=O)[O-])c4)C3)c2)cc1)C1CC1 (stereo not drawn)	56.3	36.1
C/C=C/c1ccc(OCCCNC2CCCC2)c(OC)c1	1.5	-12.4
Cc1ccc(C2CC2c2n[nH]c(=S)n2-c2ccc(Cl)cc2)cc1 (stereo not drawn)	63	45.3
O=C(CCN1C(=O)NC2(CCCC2)C1=O)Nc1ccc(-c2nc3ccccc3s2)cc1	52.2	44.5
C/C(=N\NC(=O)COc1ccc(C(C)(C)C)cc1)c1ccc(-n2ccnc2)cc1	63.5	49.1
CCOc1ccc(-c2ccc(SCC(=O)NCC3CCCO3)nn2)cc1 (stereo not drawn)	41.8	32.7
CN1/C(=C\C(=O)C[n+]2ccc(C(=O)c3ccccc3)cc2)C(C)(C)c2ccccc21	15.8	27.4
CCOC(=O)C1CCN(C(=O)C2c3ccccc3C(=O)N(C)C2c2ccc(OC)cc2)CC1 (stereo not drawn)	66.1	60.9
O=C(Nc1nnc(SCC(=O)N2CCOCC2)s1)c1ccccc1	80	77.4
NC(c1csc(NC(=O)Nc2ccc(OC(F)(F)F)cc2)n1)C1CCCCC1 (stereo not drawn)	63.7	92.2
Cc1cccc(/C(N)=N/OC(=O)c2ccc(Cl)cc2Cl)c1	97.3	91.8
CSc1nnc(NC(=O)c2ccc3c(c2)OCO3)s1	76.5	78.7
Cc1cc(C)c2c(N)c(C(=O)Nc3nccs3)sc2n1	89.5	87.2
Cc1ccc(N(NC(=O)C(O)(c2ccccc2)c2ccccc2)C(=O)CCl)cc1	98.5	97.6
COc1cc(OC)cc(C(=O)Nc2nc3ccccc3[nH]2)c1	55	56.8
COc1ccc(/C(N)=N/OC(=O)c2ccc(OC)c([N+](=O)[O-])c2)cc1OC	92.1	84.7
COc1ccccc1N1CCN(C2=Nc3cccc4cccc2c34)CC1	63.1	58.2
O=C(CCl)N=c1sccn1Cc1cccc2ccccc12	98.8	99.1
Nc1c(-c2ccccc2)cnn1-c1ccccc1	44.6	40.4

Structure (SMILES)	activity [1] [%]	activity [2] [%]
O=C(Nc1nc2ccccc2[nH]1)c1ccc(OC(F)F)cc1	95.3	94.6
COCC(C)n1c(C)cc(C(=O)COC(=O)c2n[nH]c3ccccc23)c1C (stereo not drawn)	58.5	51.9
COc1cccc(/C=C/C(=O)NNC(=O)c2ccco2)c1OC	66.7	62.8
C=CCNc1ncnc2c1ncn2C1OC(CO)C(O)C1O (stereo not drawn)	46.8	60.6
O=C(N/N=C/c1cccc([N+](=O)[O-])c1)c1ccc2c(c1)OCCO2	73.3	61.3
OC(c1cc(-c2cccc(Cl)c2)nc2ccccc12)C1CCCCN1 (stereo not drawn)	71.2	82.1
CCOc1ccc(N2C(N)=NC(N)=NC2(C)C)cc1	67.3	82.9
Cc1cc(NC(=O)c2ccc(S(=O)(=O)N3CCCC3)cc2)nc2c1c(=O)oc1ccccc12	69.5	58.2
O=C(/C=C/c1ccccc1Cl)Nc1cccc(O)c1	61.3	42.2
C/C(=N\NC(=O)c1ccccc1NC(=O)c1ccc(Cl)cc1)c1ccncc1	99.1	99
Cc1ccc(C(=O)Nc2ncc(C)s2)s1	80.2	79
Cc1onc(-c2ccccc2Cl)c1C(=O)O/N=C(\N)c1cccc([N+](=O)[O-])c1	92.2	93.3
CC1CCc2c(sc(/N=C/c3ccco3)c2C(N)=O)C1 (stereo not drawn)	54.1	56.5
Cc1cccc(-c2nc3cc(NC(=O)C4CCCO4)ccc3o2)c1 (stereo not drawn)	66.7	64.7
Cc1ccccc1C(=O)Nc1ccc2c(c1)OCCO2	61.1	63.2
C=C(C)CSc1nnc2n(Cc3ccccc3)c(=O)c3c4c(sc3n12)CCC4	90.4	90
O=C(Nc1ccc(NC(=O)c2ccco2)nc1)c1ccco1	71.2	61.5
CCCc1cc(=O)[nH]c(SCC(=O)Nc2cc(S(=O)(=O)N3CCCCC3)ccc2C)n1	3.67	-4.17
Cc1cccc2sc(NNC(=O)c3cc(-c4cccs4)nc4ccccc34)nc12	25.2	26.2
Cc1ccc2nc(-c3ccccn3)oc2c1	75.3	64.1
CCCc1ccc(-c2cc(C(=O)N/N=C/c3ccc([N+](=O)[O-])o3)c3ccccc3n2)cc1	91.6	93.3
C#CCN(C[C@@H]1[C@@H](OC(=O)NCC2CCCCC2)[C@@H](OC(=O)NCC2CCCCC2)Cn2c(=O)ccc(=O)n21)S(=O)(=O)c1ccc(C)cc1	97.7	98.3
